Values joined by “and” are separate entries in the source; they are usually repeats but may differ in a detail not shown here. Identical values can stand only once. Results filed as inconclusive are left out. Some structures have more than one record in an assay (separate samples or runs), and their calls can disagree. Active and inactive are the calls of the source. Unless noted, calls follow the shape of the dose curve; as a rule, active = well fitted curve in the direction sought with a large enough effect in the repeat runs; inconclusive = weak or mixed curves; inactive = no such curve, though single readings can be large; an effect the other way counts as inactive or inconclusive.
Experiments:
[1] = qHTS assay to identify small molecule antagonists of the constitutive androstane receptor (CAR) signaling pathway - cell viability counter screen (AID 1224837); also: nearly all actives have a fitted effect of over 45% in size; also: potency is read from the fitted curve at half-maximal effect
In short: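 HepG2-CYP2B6-hCAR cells, 2500/well, 4 hr pre-incubation; compound titration, 15 conc.; CITCO 50 nM final; 23 hr, 37 C/5% CO2; CellTiter-Fluor, fluorescence intensity.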

[2] = target: Nuclear receptor subfamily 1 group I member 3 (Homo sapiens) (UniProt Q14994); experiment: qHTS assay to identify small molecule antagonists of the constitutive androstane receptor (CAR) signaling pathway (AID 1224838);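 also: HepG2 cells stably expressing hCAR with CYP2B6 luciferase reporter stimulated by CITCO; nearly all actives have a fitted effect of over 40% in size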; also: potency is read from the fitted curve at half-maximal effect
In short: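 HepG2-CYP2B6-hCAR cells; 4 h pre-incubation; cpd (15 conc) + CITCO 50 nM final; 24 h, 37 C/5% CO2; ONE-Glo, luminescence.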

[3] = target: Nuclear receptor subfamily 1 group I member 3 (Homo sapiens) (UniProt Q14994); experiment: qHTS assay to identify small molecule agonists of the constitutive androstane receptor (CAR) signaling pathway (AID 1224839); also: nearly all actives have a fitted effect of over 15% in size; also: potency is read from the fitted curve at half-maximal effect;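 as to activation: HepG2 cells stably carrying human CAR and a CYP2B6 luciferase reporter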
In short: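 HepG2 cells stably co-transfected with hCAR and a CYP2B6-2.2kb luciferase reporter; compounds at 15 concentrations with 0.75 uM PK11195 present. After 24 hr at 37 C, luciferase read by ONE-Glo luminescence.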

[4] = qHTS assay to identify small molecule antagonists of the estrogen related receptor signaling pathway with the pleiotropic PPARgamma coactivator (PGC) from Tox21 10K library - cell viability counter screen (AID 1224840; active = well fitted cell-killing curve with a large enough effect in the repeat runs, not every such curve was filed as active; also: nearly all actives have a fitted effect of over 40% in size)
In short: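 PGC/ERR cells, 2,000/well; 6 h pre-incubation 37 C/5% CO2; cpd in DMSO via pin tool; 17.5 h 37 C; CellTiter-Fluor, 30 min; fluorescence.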

[5] = qHTS assay to identify small molecule agonists of the hypoxia (HIF-1) signaling pathway - cell viability counter screen (AID 1224844; calls by dose curve; also: nearly all actives have a fitted effect of over 50% in size; also: potency is read from the fitted curve at half-maximal effect)
In short: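 ME-180 HRE-bla cells, 2,000/well, 0.5% dialyzed FBS; 5 hr settle, 17 hr compound at 37C/5% CO2; CCF4-AM reporter read first, then CellTiter-Glo luminescence after 30 min RT.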

[6] = qHTS assay to identify small molecule agonists of H2AX (AID 1224845; active = well fitted activation curve with a large enough effect in the signal ratio in the repeat runs, not every such curve was filed as active; the % refers to the signal ratio)
In short: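 Wild-type CHO-K1 cells plated overnight, then exposed 3 hr at 37C to compounds at 15 concentrations (0.76% DMSO). Lysed, then HTRF anti-pH2AX(S139)-cryptate/anti-H2AX-d2 detection after 24 hr at room temperature; emissions 665 and 620 nm.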

[7] = qHTS assay to identify small molecule agonists of the hypoxia (HIF-1) signaling pathway (AID 1224846; active = well fitted activation curve with a large enough effect in the signal ratio in the repeat runs, not every such curve was filed as active; the % refers to the signal ratio)
In short: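 Cell line: CellSensor HRE-bla ME-180; 2,000 cells/well; 0.5% dialyzed FBS; 5 h preincubation; DMSO compound pin transfer; 17 h, 37C, 5% CO2; CCF4-AM added; bla FRET signal scored for activation.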

[8] = qHTS assay to identify small molecule agonists of H2AX - cell viability counter screen (AID 1224847; calls by dose curve; also: nearly all actives have a fitted effect of over 30% in size; also: potency is read from the fitted curve at half-maximal effect)
In short: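 CHO-K1 cells plated overnight at 37C, then exposed 3 h at 37C to compounds at 15 concentrations (0.76% DMSO final). Viability by CellTiter-Glo luminescence after 30 min at room temperature.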

[9] = qHTS RealTime-Glo MT Cell Viability Assay in HepG2 cells - 24 hour (AID 1224867); also: nearly all actives have a fitted effect of over 50% in size; also: potency is read from the fitted curve at half-maximal effect
In short: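 HepG2 cells (600/well) were dispensed with RealTime-Glo reagents, incubated 5 h at 37 °C, then treated with compounds in DMSO for up to 40 h. Nonlytic NanoLuc luminescence reflecting viable cells was read at each stated time point.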

[10] = qHTS RealTime-Glo MT Cell Viability Assay in HEK293 cells - 32 hour (AID 1224868); also: nearly all actives have a fitted effect of over 50% in size; also: potency is read from the fitted curve at half-maximal effect
In short: (§1)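 HEK293 cells seeded with NanoLuc/prosubstrate reagent, rested 5 h at 37 C, then dosed and kept at 37 C up to 40 h. Nonlytic real-time luminescence from viable cells read at 0, 8, 16, 24, 32 and 40 h.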

[11] = A CellTox Green Cytotoxicity Assay to monitor cytotoxicity in HEK293 cells - 0 hour (AID 1224869); also: nearly all actives have a fitted effect of over 50% in size
In short: (§2)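 Nonlytic real-time cytotoxicity: HEK293 + CellTox Green reagent plated, 5 h preincubation, pintool compound addition (23 nL in DMSO), 37 C for 40 h, fluorescence measured at successive time points.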

[12] = qHTS RealTime-Glo MT Cell Viability Assay in HepG2 cells - 40 hour (AID 1224870); also: nearly all actives have a fitted effect of over 50% in size; also: potency is read from the fitted curve at half-maximal effect
In short: (§3)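 HepG2 cells mixed with RealTime-Glo MT reagents (NanoLuc plus cell-permeant prosubstrate) were seeded at 600 cells/well, incubated 5 h at 37 C/5% CO2, then pinned with compounds in DMSO; nonlytic luminescence tracked viability during 40 h treatment.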

[13] = A CellTox Green Cytotoxicity Assay to monitor cytotoxicity in HEK293 cells - 40 hour (AID 1224871); also: nearly all actives have a fitted effect of over 45% in size; also: potency is read from the fitted curve at half-maximal effect
In short: as §2

[14] = qHTS RealTime-Glo MT Cell Viability Assay in HEK293 cells - 16 hour (AID 1224872); also: nearly all actives have a fitted effect of over 50% in size; also: potency is read from the fitted curve at half-maximal effect
In short: as §1

[15] = qHTS RealTime-Glo MT Cell Viability Assay in HepG2 cells - 8 hour (AID 1224873); also: nearly all actives have a fitted effect of over 55% in size
In short: as §3

[16] = qHTS assay to identify small molecule antagonists of the estrogen related receptor signaling pathway with the pleiotropic PPARgamma coactivator (PGC) from Tox21 10K library (AID 1224841; call rule not given here)
In short: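 PGC/ERR cell line, 2,000 cells/well; 6 h pre-incubation 37 C/5% CO2; compounds (DMSO) pinned in; 18 h, 37 C; One-Glo, 30 min RT; luminescence.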

[17] = qHTS assay to identify small molecule agonists of the estrogen related receptor signaling pathway with the pleiotropic PPARgamma coactivator (PGC) from Tox21 10K library (AID 1224842); also: nearly all actives have a fitted effect of over 15% in size; also: potency is read from the fitted curve at half-maximal effect
In short: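 PGC/ERR reporter cells (NTP line) were seeded 2,000 per well, rested 6 h at 37 C/5% CO2, then pin-dosed with compounds in DMSO for 18 h at 37 C; luciferase read by One-Glo luminescence after 30 min at room temperature.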

[18] = target: Thyrotropin receptor (Homo sapiens) (UniProt P16473); experiment: qHTS assay to identify small molecule agonists of the thyroid stimulating hormone receptor (TSHR) signaling pathway (AID 1224843; calls by dose curve; also: nearly all actives have a fitted effect of over 45% in size)
In short: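 TSHR-expressing HEK293 cells (800 per well) were exposed to compounds for 30 min at room temperature. cAMP was then detected by HTRF competition with cAMP-d2 and anti-cAMP cryptate, read after 1 h at room temperature. Fifteen concentrations, triplicate.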

[19] = qHTS assay to identify small molecule antagonists of the estrogen related receptor (ERR) signaling pathway from Tox21 library (AID 1224848); also: nearly all actives have a fitted effect of over 50% in size; also: potency is read from the fitted curve at half-maximal effect
In short: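 Cells: ERR line, 2,000/well; 6 h preincubation 37 C/5% CO2. Cpd in DMSO via pin tool; 18 h, 37 C. ONE-Glo, 30 min RT, luminescence.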

[20] = qHTS assay to identify small molecule agonists of the estrogen related receptor (ERR) signaling pathway from Tox21 library (AID 1224849; calls by dose curve; also: nearly all actives have a fitted effect of over 15% in size); conditions: ERR reporter cell line, ONE-Glo luciferase, 18 h; at 92.4 µM (top of the series) unless noted
In short: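 ERR cells, 6 h pre-incubation 37 C/5% CO2; cpd in DMSO pinned; 18 h 37 C; ONE-Glo added, 30 min RT; luminescence read. Agonist mode, qHTS.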
% is scaled to controls: 0 for no effect and ±100 for the full control effect.

Chain of Thyrotropin receptor (Homo sapiens) (P16473 whole entry, looked up): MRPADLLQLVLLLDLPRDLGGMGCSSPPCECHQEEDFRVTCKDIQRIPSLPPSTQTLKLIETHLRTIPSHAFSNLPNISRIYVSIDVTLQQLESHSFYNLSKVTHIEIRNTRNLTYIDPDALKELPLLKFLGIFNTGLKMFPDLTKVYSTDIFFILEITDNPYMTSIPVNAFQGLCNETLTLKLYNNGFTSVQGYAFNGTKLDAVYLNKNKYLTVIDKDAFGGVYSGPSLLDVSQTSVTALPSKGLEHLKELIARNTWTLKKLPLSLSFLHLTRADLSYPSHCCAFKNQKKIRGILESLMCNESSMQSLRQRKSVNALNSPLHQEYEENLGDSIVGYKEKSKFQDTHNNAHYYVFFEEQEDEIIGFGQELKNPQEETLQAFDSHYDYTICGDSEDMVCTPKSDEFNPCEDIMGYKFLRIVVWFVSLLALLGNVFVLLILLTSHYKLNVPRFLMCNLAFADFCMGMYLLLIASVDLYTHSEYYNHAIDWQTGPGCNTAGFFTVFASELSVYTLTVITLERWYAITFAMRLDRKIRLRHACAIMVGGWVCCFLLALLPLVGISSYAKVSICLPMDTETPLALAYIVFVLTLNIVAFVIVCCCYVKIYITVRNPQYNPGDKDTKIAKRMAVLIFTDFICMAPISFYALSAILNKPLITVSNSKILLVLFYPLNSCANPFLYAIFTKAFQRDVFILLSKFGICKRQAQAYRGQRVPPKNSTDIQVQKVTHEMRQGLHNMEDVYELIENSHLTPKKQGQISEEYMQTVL
Chain of Nuclear receptor subfamily 1 group I member 3 (Homo sapiens) (Q14994 whole entry, looked up): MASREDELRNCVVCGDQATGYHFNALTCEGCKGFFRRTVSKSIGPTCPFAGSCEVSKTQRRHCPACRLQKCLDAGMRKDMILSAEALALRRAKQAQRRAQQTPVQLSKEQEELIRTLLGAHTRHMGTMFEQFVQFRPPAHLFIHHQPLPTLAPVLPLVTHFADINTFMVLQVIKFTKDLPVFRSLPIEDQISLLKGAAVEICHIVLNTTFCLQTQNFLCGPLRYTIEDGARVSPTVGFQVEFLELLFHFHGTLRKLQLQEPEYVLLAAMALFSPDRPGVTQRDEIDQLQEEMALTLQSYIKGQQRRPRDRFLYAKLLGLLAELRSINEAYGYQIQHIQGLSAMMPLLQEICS

C=CC(C)C#N (stereo not given)
inactive: Potency [1] | Potency [2] | Potency [3] | Potency [4] | Potency [5] | Potency [6] | outcome [7] | Potency [8] | Potency [9] | Potency [10] | Potency [11] | Potency [12] | Potency [13] | Potency [14] | Potency [15]

NC(=O)c1ccccc1N
inactive: Potency [1] | Potency [2] | Potency [3] | Potency [16] | Potency [17] | Potency [18] | Potency [5] | Potency [6] | outcome [7] | Potency [8] | Potency [19] | activity change, positive = activation [20] -2.02% | Potency [9] | Potency [10] | Potency [11] | Potency [12] | Potency [13] | Potency [14] | Potency [15]

CCCCCCCOC(=O)c1ccccc1C(=O)OCCCCCCC
inactive: Potency [1] | Potency [2] | Potency [4] | Potency [16] | Potency [17] | Potency [18] | Potency [5] | Potency [6] | outcome [7] | Potency [8] | Potency [19] | activity change, positive = activation [20] 1.61% | Potency [9] | Potency [10] | Potency [11] | Potency [12] | Potency [13] | Potency [14]

c1ccc(Nc2cccc3ccccc23)cc1
15.6 µM (active) and inactive: Potency [17]
active: Potency [3] 61.9 µM and 61.1 µM | activity change, positive = activation [20] -11.6%
inactive: Potency [1] | Potency [2] | Potency [16] | Potency [5] | Potency [19] | Potency [9] | Potency [10] | Potency [11] | Potency [12] | Potency [13] | Potency [14] | Potency [15]

C[C@]12CC[C@H]3C(=CCc4cc(O)ccc43)[C@@H]1CCC2=O
active: Potency [3] 27.3 µM | Potency [5] 38.9 µM | Potency [19] 61.1 µM | Potency [10] 49 µM
inactive: Potency [1] | Potency [2] | Potency [16] | Potency [6] | outcome [7] | activity change, positive = activation [20] -51.5% | Potency [11] | Potency [12] | Potency [13]

CCCCCCCOC(=O)c1ccc(O)cc1
inactive and 24.5 µM (active): Potency [13]
active: Potency [5] 55 µM | Potency [10] 24.6 µM and 21.9 µM | Potency [14] 24.6 µM and 21.9 µM
inactive: Potency [1] | Potency [2] | Potency [3] | Potency [4] | Potency [6] | Potency [9] | Potency [11] | Potency [12] | Potency [15]

CCCCCCCC/C=C\CCCCCCCC(=O)N(C)CC(=O)O
active: Potency [5] 49 µM | Potency [8] 101 µM | Potency [13] 34.7 µM
inactive: Potency [1] | Potency [2] | Potency [3] | Potency [16] | Potency [17] | activity change, positive = activation [20] -30% | Potency [9] | Potency [11] | Potency [12]

NC(=O)C(=O)N/N=C/c1ccc([N+](=O)[O-])o1
inactive: Potency [1] | Potency [2] | Potency [3] | Potency [5] | outcome [7] | Potency [9] | Potency [10] | Potency [11] | Potency [12] | Potency [13] | Potency [14] | Potency [15]

O=C(Oc1ccccc1)c1cccc(C(=O)Oc2ccccc2)c1
inactive: Potency [1] | Potency [2] | Potency [4] | Potency [5] | Potency [9] | Potency [11] | Potency [12] | Potency [13] | Potency [14] | Potency [15]
active: Potency [3] 1.44 µM

CC(O)C#CC(C)O (stereo not given)
inactive: Potency [3] | Potency [11]
active: Potency [1] 53.9 µM | Potency [2] 48.1 µM | Potency [13] 54.4 µM

O=C1NCCN1CCN1CCC(c2cn(-c3ccc(F)cc3)c3ccc(Cl)cc23)CC1
inactive: Potency [3] | Potency [16] | outcome [7] | activity change, positive = activation [20] -56.2% [at 42.5 µM] | Potency [11]
active: Potency [1] 11.9 µM | Potency [2] 11.9 µM | Potency [8] 49.2 µM | Potency [19] 13.3 µM | Potency [9] 23.9 µM | Potency [10] 21.3 µM | Potency [12] 26.8 µM | Potency [13] 23.9 µM | Potency [14] 23.9 µM

Oc1cc2ccccc2cc1O
inactive: Potency [1] | Potency [2] | Potency [3] | Potency [18] | Potency [5] | outcome [7] | Potency [8] | Potency [9] | Potency [11] | Potency [12] | Potency [15]

CC(C)=CCCC(C)O (stereo not given)
inactive: Potency [1] | Potency [2] | Potency [3] | Potency [16] | Potency [17] | Potency [18] | Potency [5] | Potency [6] | outcome [7] | Potency [8] | Potency [19] | activity change, positive = activation [20] 0.538% | Potency [9] | Potency [10] | Potency [11] | Potency [12] | Potency [13] | Potency [14] | Potency [15]

OCCCS
inactive: Potency [1] | Potency [2] | Potency [3] | Potency [18] | outcome [7] | Potency [8] | Potency [9] | Potency [10] | Potency [11] | Potency [12] | Potency [13] | Potency [14] | Potency [15]

Reference: PubChem BioAssay (Tox21)
